HCMV inh: blocks human cytomegalovirus replication | HFF cells, HCMV-luciferase reporter, 72 h; hits give low values | activity change, negative = inhibition, % at 57.5 µM | 4.5% of 410,000 active | AID 1259415; in the data active = activity change below about -60%; inconclusive = no clear call, values can overlap the other calls; inactive = above about -39%
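Two compound doses tested in HFFs infected with HCMV-luciferase, MOI 1 PFU/cell, 72 h at 37C. Lysate luminescence read with OneGlo; data normalized against buffer-only and 10uM Salinomycin inhibitor controls.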
HCV inh: HCV inhibition. Huh7.5.1 HCVcc-Cre infection, luciferase reporter, 44 h. Potency, µM (series often up to 41.8 µM), for the others: top-dose activity change, negative = inhibition, usual class: inhibitors. 3.4% of 340,000 active. AID 651820; also: potency is read from the fitted curve at half-maximal effect
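Cells seeded at 1,000/well and cultured 4 h, then compounds added followed by HCVcc-Cre virus (~0.5 moi). After 44 h further culture, luciferase substrate was added, plates held 15 min at room temperature, and luminescence read for 15 sec.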
Vaccinia Venus: inhibitors of vaccinia virus (Venus reporter); AID 720580; Potency, µM (doses to about 36.5 µM), for the others: at the highest dose activity change, negative = inhibition, most hits filed as inhibitors; Vaccinia virus Venus reporter expression, fluorescence; 0.46% of 330,000 active; calls by dose curve; tested in A549 cells; also: potency is read from the fitted curve at half-maximal effect; nearly all actives have a fitted effect of over 30% in size
Vaccinia mCherry: inhibitors of vaccinia virus infection (mCherry reporter signal); Vaccinia virus mCherry reporter infection, fluorescence; Potency, µM (highest dose often 36.5 µM), inactives show at the highest dose activity change, negative = inhibition, most hits filed as inhibitors; 0.63% of 310,000 active; calls by dose curve; tested in A549 cells; also: potency is read from the fitted curve at half-maximal effect; nearly all actives have a fitted effect of over 35% in size
FMDV antiviral: antivirals against foot and mouth disease virus | FMDV antiviral cell-based qHTS | Potency, µM (series often up to 57.9 µM), inactives show at the top dose activity change, negative = inhibition, hits mostly inhibitors | AID 1159524 | 1.2% of 410,000 active; calls by dose curve; tested in HEK293T cells; also: read-out not given here; potency is read from the fitted curve at half-maximal effect; nearly all actives have a fitted effect of over 45% in size
Giardia FBPA inh: inhibitors of Giardia lamblia fructose-1,6-bisphosphate aldolase; A8B2U2; purified Giardia FBPA; Potency, µM (doses to about 59.6 µM), for inactives: at the top dose activity, negative = inhibition, usual class: inhibitors; 0.71% of 290,000 active; AID 2451; also: potency is read from the fitted curve at half-maximal effect; nearly all actives have a fitted effect of over 55% in size
Target sequence (A8B2U2 whole entry, looked up): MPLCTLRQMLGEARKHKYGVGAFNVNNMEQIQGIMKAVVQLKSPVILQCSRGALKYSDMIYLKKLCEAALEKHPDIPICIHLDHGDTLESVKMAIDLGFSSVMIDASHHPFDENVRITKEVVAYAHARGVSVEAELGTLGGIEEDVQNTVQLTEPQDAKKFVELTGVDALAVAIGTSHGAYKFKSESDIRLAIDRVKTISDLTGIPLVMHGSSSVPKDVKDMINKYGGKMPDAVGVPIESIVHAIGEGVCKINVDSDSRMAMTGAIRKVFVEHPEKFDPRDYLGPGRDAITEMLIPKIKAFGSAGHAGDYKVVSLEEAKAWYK
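Giardia FBPA (40 nM reagent) was preincubated 10 min at RT with compound (up to 57.5 uM final), then substrate plus GAPDH/TPI/NAD/arsenate coupling system with diaphorase/resazurin was added; resorufin fluorescence (525/598 nm) was read after 20 min.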
* hit, by the source's call; i = inactive; ? = inconclusive; · = not tested or not shown; [ ] = remark or other dose. Shown are actives, neighbours in structure and some others; about 7.5% of the full set was active somewhere. Unless noted, calls follow the shape of the dose curve; as a rule, active = well fitted curve in the direction sought with a large enough effect; inconclusive = small, poorly fitted or top-dose-only effect, or another doubt; inactive = no such curve, though single readings can be large; an effect the other way counts as inactive or inconclusive. % is scaled to controls: 0 for no effect and ±100 for the full control effect.

SMILES	HCMV inh	HCV inh	Vaccinia Venus	Vaccinia mCherry	FMDV antiviral	Giardia FBPA inh
CCN(CC)S(=O)(=O)c1cc(NC(=O)CNc2cccc(S(=O)(=O)N3CCOCC3)c2)ccc1C	-85*	5.6µM*	?	-10%	-27%	·
N/C(=N\OC(=O)N1CCOCC1)c1ccc(Br)cc1	-76*	?	-19%	6%	26%	2%
Cc1ccccc1CS(=O)(=O)Cc1ccc(C(=O)NCCc2ccc(Cl)cc2)o1	0	·	-13%	-1%	28µM*	·
CCN(CC)c1ccc(/C=C/c2cc(-c3ccccc3)c3ccccc3n2)cc1	-38	14µM*	·	·	-35%	0%
COc1ccc(Cn2c(=O)[nH]c3cc(C(=O)N4CCN(c5ccccc5OC)CC4)ccc3c2=O)cc1	·	10µM*	-28%	?	18µM*	1%
COc1ccc(C(=O)C(CCC(CNC(C)(C)C)C(=O)c2ccc(OC)cc2)CNC(C)(C)C)cc1 (stereo not given)	-98*	?	11µM*	13µM*	?	-1%
COc1ccc(NC(=O)C2(C)Cc3c(-c4cccc(NC(C)=O)c4)ccnc3O2)cn1 (stereo not given)	-72*	·	-28%	?	-16%	·
Cc1cc(C)c2c(=O)cc(CSc3n[nH]c(C)n3)[nH]c2c1	4	·	-1%	3%	-1%	·
Cc1ccc(NC(=O)COc2ccccc2C#N)cc1S(=O)(=O)N1CCCCCC1	-40	10µM*	·	·	?	·
Cc1ncc(CO)c(/C=N/NC(=S)Nc2ccc(F)cc2)c1O	-12	-19%	-26%	?	0%	?
O=C(Nc1ccnn1C1CCN(Cc2ccc(OC(F)F)cc2)CC1)C1CCCC1	-23	22µM*	-19%	?	-25%	·
O=C1C2CCCN2C(c2ccc(F)cc2)N1c1ccc(Cl)cc1 (stereo not given)	-77*	-10%	-1%	-5%	1%	5%
Cc1ccc(-c2nnc(N3CCC(C)CC3)c3ccccc23)cc1	-32	?	?	?	?	3%
Cc1ccc(-n2nc3c(=O)n(C(C)C(=O)NCCc4cccs4)nc(C)c3c2C)cc1 (stereo not given)	·	?	·	·	?	12%
CCCN(CCC)CCCNC(=O)C1CCCN(S(=O)(=O)c2cccc3nsnc23)C1 (stereo not given)	-8	·	-10%	-5%	-6%	·
O=C(NCc1ccncc1)c1cc(-c2ccc(Cl)cc2)oc1C(F)(F)F	-27	11µM*	·	·	?	-1%
CCOC(=O)c1c(C)[nH]c(C(=O)N/N=C/c2ccc(Br)cc2)c1C	-77*	?	?	-27%	-19%	2%
C/C(=C\C(=O)c1ccc(C)o1)Nc1ccc2c(c1)OCO2	8	11%	·	·	44%	?
CCS(=O)(=O)N1CCN=C1SCc1cccc(F)c1	-60*	30%	·	·	-23%	·
O=c1cc(-c2c(F)c(F)c(F)c(F)c2F)oc2ccccc12	?	5µM*	-22%	-25%	·	5%
CC(C)COc1ccc(CN=C(N)N=C(N)N)cc1Cl	-76*	?	·	·	?	1%
COc1ccc(CC(N)c2csc(NC(=O)c3ccccc3)n2)cc1 (stereo not given)	60	·	-9%	21%	-17%	·
CC(C)(O)C#Cc1ccc(C(=O)N2CCN(c3ccc([N+](=O)[O-])cc3)CC2)cc1	-85*	?	-27%	-25%	?	2%
COC(=O)/C=c1/s/c(=C(/C#N)C(=O)N2CCOCC2)n(-c2ccccc2)c1=O	-4	4%	-4%	-13%	?	-2%
O=Cc1coc([B-](F)(F)F)c1	35	·	·	·	·	·
SMILES	HCMV inh	HCV inh	Vaccinia Venus	Vaccinia mCherry	FMDV antiviral	Giardia FBPA inh
COc1ccc(NC(=O)c2ccc(C#N)cc2)cc1NS(=O)(=O)c1ccc(F)cc1	-18	-22%	-17%	-28%	5%	-6%
S=C(NCc1cccs1)Nc1cc(Cl)cc(Cl)c1	-100*	?	-21%	-23%	1%	0%
CC(C)(C(=O)Nc1ccccc1)n1cc(NC(=O)c2ccc3ccccc3n2)cn1	59	·	·	·	·	·
Cc1nc(-c2cccc(NC(=O)Nc3ccc([N+](=O)[O-])cc3)c2)no1	-99*	·	?	?	14µM*	·
CCN(CC)CCNC(=O)c1ccc2c(c1)NC(=O)c1ccccc1S2	2	?	·	·	?	-1%
CCc1nc2ccc(C(=O)N3CCN(c4ccccc4)CC3)cc2nc1CC	-15	4%	-13%	-6%	-3%	·
Cc1ccc(N=C2NC(=O)/C(=C/c3cn(C)c4ccccc34)S2)cc1C	?	13µM*	175%	-12%	0%	-4%
CC1CCN(C(=O)c2ccc(N3C(=O)C4CCC(C)CC4C3=O)cc2)CC1 (stereo not given)	-28	3%	8%	?	-7%	5%
CC(C)C[C@H]1CN([C@@H](CC(C)C)CN2CCC[C@@H]2CN2C(=O)C(=O)NC[C@@H]2Cc2ccccc2)C(=O)C(=O)N1CC1CCCCC1	-66*	5%	-27%	-6%	-6%	·
CCOC(=O)C(NCc1ccccc1NC(=O)OC(C)(C)C)c1nnnn1Cc1ccccc1 (stereo not given)	24	·	·	·	·	·
Cc1cnccc1NC(=O)c1cccs1	-62*	-26%	8%	i	-12%	2%
Cc1nn(C(C)(C)C)c(C)c1/C=N/OC(=O)Nc1ccc(Cl)cc1	-101*	?	5%	-4%	5.6µM*	-3%
Cc1ccccc1NS(=O)(=O)c1ccc(C(=O)NNC(=O)c2ccccc2O)cc1	-34	?	?	?	6%	·
COCCn1c(=NC(=O)c2ccc3c(c2)OCCO3)sc2cc(C(=O)OC)ccc21	67	·	-16%	-18%	0%	·
Cc1ccc2c(c1)nnn2C1CCN(CC(=O)N(c2ccccc2)c2ccccc2)CC1	-70*	?	·	·	-18%	1%
O=C(Cc1ccccc1Cl)Nc1cccc(S(=O)(=O)N2CCCCCC2)c1	-19	?	·	·	-16%	·
CC(Sc1nnc(-c2ccco2)o1)C(=O)NCCC1=CCCCC1 (stereo not given)	7	0%	-8%	-13%	5%	2%
CCOc1ccc(NC(=O)c2cnccn2)cc1	86	0%	-16%	·	-27%	-13%
O=C(CNS(=O)(=O)c1cccc2nsnc12)NCCc1ccccc1	-27	2%	·	·	29%	-5%
CC(=O)c1cccc(S(=O)(=O)N2CCC(c3nc4ccccc4[nH]3)CC2)c1	6	?	-18%	-2%	?	8%
COc1ccc(C2=Nn3c(nnc3-c3cc(OC)ccc3OC)SC2)cc1	·	·	·	·	·	0%
